Source: PubChem BioAssay (NCATS)
Where “and” joins values, the source holds several entries; their conditions need not be identical. Equal entries are not always repeated. Inconclusive results are not listed. Calls of active or inactive are those of the source. Calls follow the shape of the dose curve; as a rule, active = well fitted inhibition curve with a large enough effect; inconclusive = small, poorly fitted or top-dose-only effect; inactive = flat fitted curve, though single readings scatter.

Columns and labels:
[1] = test system: HEK293; assay: Cytotoxic Profiling of Annotated Libraries Using Quantitative High-Throughput Screening (AID 1296008); settings: Five cell lines viability, CellTiter-Glo ATP luminescence, 48-72 h; max response: hits give low values
In short: (§1)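 Cytotoxicity was measured as CellTiter-Glo ATP luminescence, read after 10 min at room temperature. Compound treatment of the cells lasted 48 or 72 hr at 37 degrees Celsius in a qHTS format.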

[2] = test system: HaCat; assay: as above; settings: Five cell lines viability, CellTiter-Glo ATP luminescence, 48-72 h; max response: hits give low values
In short: as §1

[3] = test system: KB-3-1; assay: as above; settings: Five cell lines viability, CellTiter-Glo ATP luminescence, 48-72 h; max response: hits give low values
In short: as §1

[4] = test system: NIH3T3; assay: as above; settings: Five cell lines viability, CellTiter-Glo ATP luminescence, 48-72 h; max response: hits give low values
In short: as §1

[5] = test system: HACAT; assay: qHTS assay to identify novel small-molecules to repurpose for Merkel cell carcinoma treatment (AID 1296009); settings: MCC and control cell lines, CellTiter-Glo viability, 72 h; at 44.8 µM (top of the series) unless noted
In short: (§2)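 After compound transfer in DMSO, plates were kept 72 hr at 37 degree celsius. Luminescent ATP signal from CellTiter-Glo served as viability measure, normalized against DMSO and no-cell controls.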

[6] = test system: HEK293T; assay: as above; settings: MCC and control cell lines, CellTiter-Glo viability, 72 h; series mostly up to 44.8 µM
In short: as §2

[7] = test system: MCC-13; assay: as above; settings: MCC and control cell lines, CellTiter-Glo viability, 72 h; series mostly up to 46 µM
In short: as §2

[8] = test system: MCC-26; assay: as above; settings: MCC and control cell lines, CellTiter-Glo viability, 72 h; series mostly up to 46 µM
In short: as §2

[9] = test system: MKL-1; assay: as above; settings: MCC and control cell lines, CellTiter-Glo viability, 72 h; series mostly up to 46 µM
In short: as §2

[10] = test system: MKL-2; assay: as above; settings: MCC and control cell lines, CellTiter-Glo viability, 72 h; series mostly up to 46 µM
In short: as §2
% is scaled to controls: 0 for no effect and ±100 for the full control effect.
Also: nearly all actives have a fitted effect of over 60% in size.

CC1=CC(=O)CC(C)(C)C1(O)CCC(C)O (stereo unspecified)
inactive: outcome [1] | outcome [2] | outcome [3] | max response [4] 2.02% | outcome [5] | Potency [6]

Cc1nnc(C(C)C)n1C1CC2CCC(C1)N2CC[C@H](NC(=O)C1CCC(F)(F)CC1)c1ccccc1 (stereo partly specified)
inactive: outcome [1] | outcome [2] | max response [3] -4.91% | outcome [4] | outcome [5] | Potency [6]

CCCC1=CC2=C(CO1)C(=O)C(C)(OC(=O)c1c(C)cc(OC)cc1O)C(O)C2 (stereo unspecified)
inactive: outcome [1] | outcome [2] | max response [3] 0.111% | outcome [4] | outcome [5] inactive [at 17.4 µM] | Potency [6]

CC1(C)CCC[C@@]2(C)[C@H]1[C@H](O)C=C1COC(=O)[C@@]12O
inactive: outcome [1] | outcome [2] | max response [3] 4.4% | max response [4] 2.05% | outcome [5] | Potency [6]

CC1C(=O)CC2C3C(O)CC(C(=O)O)C12CC3(C)C (stereo unspecified)
inactive: outcome [1] | outcome [2] | max response [3] 3.18% | outcome [4] | outcome [5] | Potency [6]

C=CC(C)(CC/C=C(\C)CC/C=C(\C)CC(O)/C=C(\C)C(=O)O)O[C@@H]1O[C@H](CO)[C@@H](O)[C@H](O)[C@H]1O[C@@H]1O[C@H](CO)[C@@H](O)[C@H](O)[C@H]1O (stereo partly specified)
inactive: outcome [1] | outcome [2] | max response [3] 5.27% | outcome [4] | outcome [5] inactive [at 17.4 µM] | Potency [6]

COc1cc2c(cc1O)C1(Cc3ccc4c(c3C1=O)OCO4)N(C)CC2 (stereo unspecified)
inactive: outcome [1] | outcome [2] | max response [3] 1.1% | outcome [4] | outcome [5] | Potency [6]

O=C(CCCCc1ccc2ccccc2c1)C(F)(F)F
inactive: outcome [1] | outcome [2] | max response [3] 2.37% | outcome [4] | outcome [5] inactive [at 92 µM] | Potency [6]

C=C1C(=O)OC2/C=C(\C)CC/C=C(\C(=O)O)CC/C=C(\C)CCC12 (stereo unspecified)
inactive: outcome [1] | outcome [2] | max response [3] 5.52% | max response [4] 2.63% | outcome [5] | Potency [6]

CC(=O)OCC1=C[C@H](O)[C@@H]2C(C(=O)O)=CO[C@@H](O[C@@H]3O[C@H](CO)[C@@H](O)[C@H](O)[C@H]3O)[C@H]12
inactive: outcome [1] | outcome [2] | max response [3] -1.91% | outcome [4] | outcome [5] inactive [at 17.4 µM] | Potency [6]

Cn1ccnc1CCOC(c1cc2nccc(C(=O)O)c2[nH]1)c1ccccc1Cl (stereo unspecified)
inactive: outcome [1] | outcome [2] | max response [3] 2.27% | max response [4] 4.24% | outcome [5] | Potency [6]

O=C(O)CCc1cccc(O[C@@H]2O[C@H](CO)[C@@H](O)[C@H](O)[C@H]2O)c1O
inactive: outcome [1] | outcome [2] | outcome [3] | outcome [4] | outcome [5] | Potency [6]

CC1(C)OC(=O)C(OCC2CC2)=C1c1ccc(S(C)(=O)=O)cc1
inactive: outcome [1] | outcome [2] | outcome [3] | outcome [4] | outcome [5] | Potency [6]

O=C(/C=C/c1ccc(O)cc1)OCC1=C[C@@H](O)[C@@H]2C=CO[C@@H](O[C@@H]3O[C@H](CO)[C@@H](O)[C@H](O)[C@H]3O)[C@H]12
inactive: outcome [1] | outcome [2] | outcome [3] | outcome [4] | outcome [5] inactive [at 17.4 µM] | Potency [6]

COC(=O)c1ccc(O[C@@H]2O[C@H](CO)[C@@H](O)[C@H](O)[C@H]2O)c(OC)c1
inactive: outcome [1] | outcome [2] | max response [3] 4.82% | outcome [4] | outcome [5] | Potency [6]

C[C@@H]1O[C@@H](O[C@H]2[C@H](O)[C@@H](C(=O)O)O[C@@H](O[C@H]3CC[C@@]4(C)C(CC[C@]5(C)C4CC=C4C6CC(C)(C)CC[C@]6(C(=O)O)CC[C@]45C)C3(C)C)[C@@H]2O[C@@H]2O[C@H](CO)[C@@H](O)[C@H](O)[C@H]2O)[C@H](O)[C@H](O)[C@H]1O (stereo partly specified)
inactive: outcome [1] | outcome [2] | outcome [3] | max response [4] 1.81% | outcome [5] inactive [at 9.27 µM] | outcome [6] inactive [at 9.27 µM]

O=C1N(CC2CCCCN2)CCN1c1ccccc1 (stereo unspecified)
inactive: outcome [1] | outcome [2] inactive; activator | outcome [3] | outcome [4] | outcome [5] inactive; activator | Potency [6]

CC(=O)O[C@@H]1[C@H]2[C@@H](OC(=O)c3ccccc3)[C@@H](C)C[C@]2(O)[C@H](OC(C)=O)[C@@]2(C)[C@@H]3CC(C)(C)C(=O)[C@]3(OC(C)=O)C[C@@]12C
inactive: outcome [1] | outcome [2] | outcome [3] | max response [4] 4.53% | outcome [5] inactive [at 17.4 µM] | Potency [6]

COC(=O)[C@H](CC1C=NC=N1)NCC12CC3CC(CC(C3)C1)C2 (stereo partly specified)
inactive: outcome [1] | outcome [2] | max response [3] 1.43% | outcome [4] | outcome [5] | Potency [6]

CC1=CC(=O)CC(C)(C)C1CCC(C)OC1OC(COC(=O)c2cc(O)c(O)c(O)c2)C(O)C(O)C1O (stereo unspecified)
inactive: outcome [1] | outcome [2] | outcome [3] | outcome [4] | outcome [5] inactive [at 17.4 µM] | Potency [6]

COc1ccc2c(c1)OC[C@]1(O)c3cc4c(cc3O[C@H]21)OCO4
inactive: outcome [1] | outcome [2] | outcome [3] | outcome [4] | outcome [5] | Potency [6]

CC(C)C(=O)O[C@@H]1[C@@H](O)[C@@H](O[C@H]2O[C@H](CO)[C@@H](O)[C@H](O)[C@H]2O)O[C@H](CO)[C@H]1O
inactive: outcome [1] | outcome [2] | max response [3] 3.97% | max response [4] 1.16% | outcome [5] inactive [at 17.4 µM] | Potency [6]

CCCCNC(=O)[C@@H]1Cc2ccccc2N1C(=O)[C@@H](N)CC
inactive: outcome [1] | outcome [2] | max response [3] 6.18% | max response [4] 3.92% | outcome [5] | Potency [6]

CC(C)NC[C@H](O)COc1ccc(CCOCC2CC2)cc1
inactive: outcome [1] | outcome [2] | outcome [3] | outcome [4] | outcome [5] | Potency [6]

COC(=O)C1C(CC(C)=O)C=CC(O)C12Oc1cc(C)cc(O)c1C2=O (stereo unspecified)
inactive: outcome [1] | outcome [2] | max response [3] 4.45% | max response [4] 3.58% | outcome [5] | Potency [6]

C=C1CC/C=C(/CO)C(=O)C[C@@H]2[C@@H]1CC2(C)C
inactive: outcome [1] | outcome [2] | max response [3] 2.82% | max response [4] 0.52% | outcome [5] | Potency [6]

O=C1C[C@@H](c2ccc(O)cc2)Oc2cc(O)ccc21
inactive: outcome [1] | outcome [2] | max response [3] 3.42% | max response [4] 1.22% | outcome [5] | Potency [6]

COc1cccc(-n2nc(C(=O)O)cc2-c2ccc(C3CCCCC3)c(Cl)c2)c1
inactive: outcome [1] | outcome [2] | outcome [3] | max response [4] 2.94% | outcome [5] | Potency [6]

Nc1ncnc2c1ncn2[C@H]1CCCO1
inactive: outcome [1] | outcome [2] | outcome [3] | outcome [4] | outcome [5] | Potency [6]

CCOc1nc2cccc(C(=O)OCc3oc(=O)oc3C)c2n1Cc1ccc(-c2ccccc2-c2noc(O)n2)cc1
inactive: outcome [1] | outcome [2] | outcome [3] | outcome [4] | outcome [5] | Potency [6]

O=C(c1ccc(C#Cc2cccc(F)c2)cn1)N1CC2CC2C1 (stereo unspecified)
inactive: outcome [1] | outcome [2] | outcome [3] | max response [4] 3.17% | outcome [5] | Potency [6]

C[C@@]12C[C@]3(O)O[C@H](O1)[C@]1(COC(=O)c4ccccc4)[C@H]3C[C@@]12O[C@@H]1O[C@H](COC(=O)c2ccccc2)[C@@H](O)[C@H](O)[C@H]1O
inactive: outcome [1] | outcome [2] | max response [3] 1.05% | max response [4] 1.22% | outcome [5] inactive [at 17.4 µM] | Potency [6]

C=CC(C)(O)CO[C@@H]1O[C@H](CO)[C@@H](O)[C@H](O)[C@H]1O (stereo partly specified)
inactive: outcome [1] | max response [2] -30.3% | max response [3] 1.27% | max response [4] -4.31% | Potency [6]

CC1C/C=C/C=C\CCCCC(O)C/C=C/C(=O)O1 (stereo unspecified)
inactive: outcome [1] | max response [2] -3.25% | max response [3] 1.87% | outcome [4] | Potency [6]

CC(=O)O[C@@H]1[C@H](O[C@@H]2O[C@H](CO)[C@@H](O)[C@H](O)[C@H]2O)[C@@H](O[C@@H]2O[C@@H](C)[C@H](O)[C@@H](O[C@@H]3O[C@H](CO)[C@@H](O)[C@H](O)[C@H]3O)[C@H]2O)[C@H](OC(=O)C23CCC4(C)C(=CCC5C6(C)CC(O)C(O[C@@H]7O[C@H](C(=O)O)[C@@H](O)[C@H](O)[C@H]7O)C(C)(C(=O)O)C6CCC54C)C2CC(C)(C)CC3O)O[C@@H]1C (stereo partly specified)
inactive: outcome [1] | outcome [2] | outcome [3] | outcome [4] | outcome [5] inactive [at 9.27 µM] | outcome [6] inactive [at 9.27 µM]

CCC(CC)n1ccc2c(C(=O)NCc3c(C)cc(C)[nH]c3=O)cc(C#N)cc21
inactive: outcome [1] | outcome [2] | max response [3] 2.42% | max response [4] -0.643% | outcome [5] | Potency [6]

Cc1cc(O)c(C(C)C)cc1O[C@@H]1O[C@H](CO)[C@@H](O)[C@H](O)[C@H]1O
inactive: outcome [1] | outcome [2] | outcome [3] | max response [4] 1.36% | outcome [5] | Potency [6]

CC(=O)[C@@H]1CC[C@]2(C(=O)O)CC[C@]3(C)C(CCC4[C@@]5(C)CC[C@H](O)C(C)(C)C5CC[C@]43C)C12 (stereo partly specified)
inactive: outcome [1] | outcome [2] | outcome [3] | outcome [4] | outcome [5] inactive [at 17.4 µM] | Potency [6]

CC(=O)OC(C)OC(=O)C(C)c1ccc(-c2ccccc2)c(F)c1 (stereo unspecified)
inactive: max response [1] -11.4% | outcome [2] | max response [3] 1.74% and -23.2% | outcome [4] | outcome [5] | outcome [7] | outcome [8] | outcome [9] | outcome [10]

O=C1[C@H](O[C@@H]2O[C@H](CO)[C@@H](O)[C@H](O)[C@H]2O)Oc2ccccc2N1O
inactive: outcome [1] | outcome [2] | max response [3] 3.12% | max response [4] 0.0797% | outcome [5] | Potency [6]
